Rows were chosen to be rich in hits. Some 4.5% of all compounds tested hit in one or more screens of this group.
Rce1 inhib = yeast Rce1p protease inhibitors, primary screen, biochemical, fluorescence, cell-free homogeneous; yeast membranes, quenched prenylated peptide cleavage fluorescence; calls only; actives 0.27% (n = 290,000); AID 2563, 2010;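 active = fall in fluorescence gain of 50% or more versus controls, with final raw signal at or below 3038400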;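 also: plate controls were neutral control wells for no effect and wells lacking membranes for full effect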
Target sequence (Q03530 whole entry, looked up): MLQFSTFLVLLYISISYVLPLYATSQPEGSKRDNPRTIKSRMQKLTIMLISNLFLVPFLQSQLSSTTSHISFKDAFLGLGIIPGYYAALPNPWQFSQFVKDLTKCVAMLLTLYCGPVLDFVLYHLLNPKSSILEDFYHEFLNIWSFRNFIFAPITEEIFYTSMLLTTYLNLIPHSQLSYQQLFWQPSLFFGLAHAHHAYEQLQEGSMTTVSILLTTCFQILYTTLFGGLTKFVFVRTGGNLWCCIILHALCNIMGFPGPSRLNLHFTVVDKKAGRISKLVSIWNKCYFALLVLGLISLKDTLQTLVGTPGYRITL
Rtt109 HAT inh = inhibitors of C. albicans Rtt109/Vps75 HAT, primary screen, biochemical, ThioGlo CoA-SH fluorescence, plate reader. actives 0.16% (n = 330,000). AID 540336, 2011. purified Rtt109/Vps75, 4 h. Histone acetyltransferase RTT109 (Candida albicans (strain SC5314 / ATCC MYA-2876)), …. inhibition, % at 34.9 µM;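 active = inhibition of at least 50% in every replicate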
Efflux pump mplx = inhibitors of Candida efflux pumps in yeast, primary screen, S. cerevisiae, Nile Red, multiplex. AID 485275, 2010. S. cerevisiae Candida pump triplex. inhibition, % at 10 µM. actives 0.44% (n = 330,000);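 active = plate passing quality check with inhibition over a set limit, or well fluorescence over plate mean plus 4 SD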;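 also: Nile Red retained in pooled yeast measured as flow cytometry median fluorescence; 0% = buffer negative control and 100% = Enniatin B positive control; higher means more Nile Red kept so more efflux inhibition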
ALR H2O2 inh = inhibitors of human ALR sulfhydryl oxidase, primary screen, biochemical, H2O2 detection, HRP-luminol luminescence, single point; FAD-linked sulfhydryl oxidase ALR (Homo sapiens), P55789; purified ALR, DTT oxidation; inhibition, % (test concentration not listed); actives 3.8% (n = 290,000); AID 485317, 2010;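 active = mean replicate inhibition above about 79%, with every replicate also reaching it, limit read from the data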
GRK2 inh = compounds blocking aptamer binding on GRK2 – biochemical, human GRK2, bead flow cytometry, HTS, primary screen. inhibition of aptamer binding, % at 10 µM. FAM-aptamer displacement from GRK2. AID 488847, 2010. actives 0.59% (n = 330,000). Beta-adrenergic receptor kinase 1 (Homo sapiens), P25098;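 active = inhibition of aptamer binding above 40%, roughly 3 SD of noise, on plates passing a quality check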;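 also: median bead fluorescence of bound FAM aptamer so fluorescent compounds give negative values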
HDAC3 inhib = HDAC3 deacetylase inhibitors, primary screen, biochemical, fluorescence, cell-free homogeneous; recombinant HDAC3, fluorogenic peptide/trypsin coupled; inhibition, % at 8.3 µM; actives 0.15% (n = 320,000); in the data active = inhibition above about 26%, passing the limit was not always enough
GRK2 CP1 = GRK2 aptamer-displacing inhibitors, retest, confirmation, biochemical, cherry pick 1, bead flow cytometry. AID 504451, 2011. actives 4% (n = 2,000). aptamer displacement, % at 10 µM. bead-bound GRK2, FAM-aptamer displacement. shares compounds with GRK2 inh;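 active = aptamer displacement above 40%, near three times the noise of non-fluorescent compounds, on plates passing quality checks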;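 also: negative values mostly reflect intrinsic compound fluorescence rather than true enhancement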
FAM quench CP1 = quenches fluorescent RNA aptamer, GRK2 hit artifact. fluorescence response (% of DMSO), % at 10 µM. 2,000 tested, under 10 active. shares compounds with GRK2 inh. AID 504580. Carboxyfluorescein RNA aptamer on beads, flow cytometry quenching; active compounds read low;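 active = compounds that quench the bead-bound fluorescent RNA probe, cutting fluorescence to under half of the solvent control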;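 also: counterscreen run without GRK2 so only probe quenching by compound is measured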
The depositor's hits bear a star; i = inactive; x = no result given.

SMILES	Rce1 inhib	Rtt109 HAT inh	Efflux pump mplx	ALR H2O2 inh	GRK2 inh	HDAC3 inhib	GRK2 CP1	FAM quench CP1
CN(C)c1ccc2c(c1)N=C(c1ccco1)OP2(=S)N1CCOCC1 (stereo not drawn)	i	8	0	58	1	2	x	x
O=C(Cc1ccccc1)Oc1cccc(N2C(=O)CCC2=O)c1	i	-13	0	-8	11	0	x	x
O=C1NC(=O)N(Cc2ccco2)C(=O)/C1=C/C=C/c1ccco1	i	-2	0	32	0	20	20	95
Cn1c(O)c(/C=N/NC(=O)c2ccncc2)c(=O)[nH]c1=S	i	x	0	19	0	18	x	x
CC(Cc1ccccc1Sc1ccccc1)N(C)C (stereo not drawn)	i	-6	0	-12	0	-4	x	x
CN1Cc2cnnn2-c2ccccc2C1c1ccccc1 (stereo not drawn)	x	0	x	x	x	x	x	x
CCOC(=O)C1CCN(/C=C2/C(=O)NC(=O)N(Cc3ccco3)C2=O)CC1	i	-4	0	-9	82*	-5	35	98
CC(N=Cc1c(O)[nH]c(=O)[nH]c1=O)c1ccccc1 (stereo not drawn)	i	10	0	-4	0	3	x	x
COc1ccc(CCN(C)Cc2ccc(F)cc2F)cc1OC	i	-7	0	-24	0	-3	x	x
Cc1ccc(OCCn2cccc2/C=C2/C(=O)NC(=O)N(Cc3ccco3)C2=O)cc1	i	9	0	51	2	9	4	94
O=c1c2ccccc2nc(/C=C\c2ccccc2[N+](=O)[O-])n1-c1ccccc1O	i	17	0	x	45*	x	-3	116
O=c1c2ccccc2nc(/C=C/c2ccccc2O)n1-c1ccccc1O	i	-5	1	38	0	-3	x	x
CCc1ccc(N2C(=O)NC(=O)/C(=C\c3cc(C)n(-c4cc(C(=O)O)cc(C(=O)O)c4)c3C)C2=O)cc1	i	7	0	11	58*	2	6	89
Cc1cc(/C=C2\C(=O)NC(=O)N(Cc3ccccc3Cl)C2=O)c(C)n1-c1ccc(C(=O)O)cc1	i	27	0	32	77*	10	31	99
